Assay results as given in PubChem BioAssay AID1159580 (chemical genetic matrix, 2015).
In all, about 5,500 compounds went through this assay and about 2,000 (36%) were called active. Another 18% or so got no clear call; they are omitted. No stated cut-off is given here; in the data, active means normalized growth mostly below about 0.91 (no sharp cut-off); inconclusive means no clear call, values can overlap the other calls; inactive means mostly above about 0.92. The list shows a part of the results.

Assay: chemical genetic growth profiling, strain panel (AID 1159580);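 further: tested at 20 µM; growth read once vehicle control cultures reached saturation at 30 °C; 1 = growth at the plate median or of vehicle wells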
Conditions: growth OD

Measured: normalized growth

CC(C)CC1NC(=O)NC1=O (stereo not drawn)
inactive: S. cerevisiae deletion strains, locus YAL013W, strain DEP1, stronger effect = lower value 1.02 | S. cerevisiae deletion strains, locus YBR229C, strain ROT2, stronger effect = lower value 1.01 | S. cerevisiae deletion strains, locus YDL101C, strain DUN1, stronger effect = lower value 1 | S. cerevisiae deletion strains, locus YDL134C, strain PPH21, stronger effect = lower value 1.05 | S. cerevisiae deletion strains, locus YDR150W, strain NUM1, stronger effect = lower value 1.01 | S. cerevisiae deletion strains, locus YEL061C, strain CIN8, stronger effect = lower value 1.02 | S. cerevisiae deletion strains, locus YGR078C, strain PAC10, stronger effect = lower value 1.01 | S. cerevisiae deletion strains, locus YGR229C, strain SMI1, stronger effect = lower value 1.01 | S. cerevisiae deletion strains, locus YHR030C, strain SLT2, stronger effect = lower value 1.04 | S. cerevisiae deletion strains, locus YHR087W, strain rtc3, stronger effect = lower value 1.02 | S. cerevisiae deletion strains, locus YJR043C, strain POL32, stronger effect = lower value 1.01 | S. cerevisiae deletion strains, locus YJR075W, strain HOC1, stronger effect = lower value 1.02 | S. cerevisiae deletion strains, locus YLR039C, strain RIC1, stronger effect = lower value 1 | S. cerevisiae deletion strains, locus YLR058C, strain SHM2 (second series), stronger effect = lower value 0.998 | S. cerevisiae deletion strains, locus YLR085C, strain ARP6, stronger effect = lower value 1.07 | S. cerevisiae deletion strains, locus YLR262C, strain YPT6, stronger effect = lower value 1 | S. cerevisiae deletion strains, locus YML094W, strain GIM5, stronger effect = lower value 1.03 | S. cerevisiae deletion strains, locus YMR219W, strain ESC1, stronger effect = lower value 1.01 | S. cerevisiae deletion strains, locus YMR263W, strain SAP30, stronger effect = lower value 1.01 | S. cerevisiae deletion strains, locus YMR307W, strain GAS1, stronger effect = lower value 1.02 | S. cerevisiae deletion strains, locus YNL153C, strain GIM3, stronger effect = lower value 1.01 | S. cerevisiae deletion strains, locus YNL298W, strain CLA4 (second series), stronger effect = lower value 0.984 | S. cerevisiae deletion strains, locus YNL322C, strain KRE1, stronger effect = lower value 1.02 | S. cerevisiae deletion strains, locus YNR030W, strain Alg12, stronger effect = lower value 1.02 | S. cerevisiae deletion strains, locus YPL055C, strain LGE1, stronger effect = lower value 1.07 | S. cerevisiae deletion strains, locus YPL241C, strain CIN2, stronger effect = lower value 1.02 | S. cerevisiae deletion strains, locus YPR135W, strain CTF4, stronger effect = lower value 1.13 | S. cerevisiae strains, strain wild type, stronger effect = lower value 1.02
